Assay in all cases: NCI-60 one-dose screen, 48 h (100 = growth as untreated, 0 = no growth, -100 = all killed)
Common to all, as to conditions: 10 µM

Assay [1] concerns NCI-H23 lung.
In assay [2] the test system is NCI-H226 lung.
In assay [3] the test system is NCI-H322M lung.
Assay [4] deals with HOP-62 NSCLC.
The subject of assay [5] is NCI-H460 lung.
Assay [6] relates to NCI-H522 lung.
The subject of assay [7] is A549/ATCC NSCLC.
The test system of assay [8] is 786-0 renal.
The test system of assay [9] is COLO 205 colon.
For assay [10], the system named is DU-145 prostate.
Assay [11] relates to K-562 leukemia.
Assay [12] deals with MALME-3M melanoma.
The test system of assay [13] is MDA-MB-231 breast.
Assay [14] relates to RXF 393 renal.
Assay [15] relates to SF-268 CNS.
The test system of assay [16] is SF-295 CNS.
Assay [17] has as its system SF-539 CNS.
For assay [18], the system named is UACC-257 melanoma.
For assay [19], the system named is M14 melanoma.
Assay [20] relates to HCT-15 colon.

Compounds without any hit were thinned out: in the full panel of roughly 83,000, 20% have a hit.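 The test compound was applied at a single concentration to cells in 96-well plates for 48 hours, and percent growth was recorded.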 A number with no mark means an inactive call. The source made the active and inactive calls. The calls were made as follows: active = growth percent below 10; inactive = the rest.

With `N=C(N)c1ccc(-c2ccc(-c3ccco3)o2)cc1`, the growth in assay [1] is 94.8%; in assay [2], 77.8%; in assay [3] it was 67%; in assay [4] it was 81.7%; in assay [5], 62.8%; in assay [6], 95%. Besides, the growth is 68.7% in assay [7]; 79.9% in assay [8]; -90.2% (active) in [9]; 88.2% in assay [10]; 7.46% (active) in [11]; 53% in [12]. Besides, the growth in [13] is 52.4%; in [14] it was 62.5%; in assay [15] it was 74.4%; in assay [16] it was 61.4%; in [17], 83.1%; in assay [18] it was 64.2%. Also, the growth in [19] was 74%; in assay [20], 31.2%.

`O=C(Nc1ccc(Cl)c([N+](=O)[O-])c1)Nc1nc2ccccc2s1`: the growth in assay [1] is 64.5%; in assay [2], 86.4%; in [3], 101%; in assay [4], 90.1%; in assay [5], 82%; in assay [6], 36.1%. The growth was 27.2% in [7]; 90.3% in assay [8]; 108% in [9]; 107% in [10]; 74.9% in assay [11]; 67.6% in assay [12]. Moreover, the growth in assay [13] is 86.2%; in assay [14], 113%; in assay [15], 106%; in assay [16] it was 71%; in assay [17], 83.6%; in [18], 91.8%. In addition, the growth in [19] was 88.7%; in assay [20] it was 92.3%.

As for `COc1cc(NC(=O)CCSc2nc3ccc(C)cc3c(=O)n2Cc2ccccc2)cc(OC)c1OC`, the growth in assay [1] was 108%; in assay [2], 27.4%; in assay [3] it was 71.9%; in assay [4], 9.27% (active); in assay [5], 48.3%; in assay [6], 65.2%. The growth in assay [7] was 42.6%; in [8], 72.6%; in assay [9] it was 112%; in assay [10], 83.6%; in assay [11] it was 78%; in assay [12], 33.8%. For the same compound, the growth in [13] is 52.5%; in assay [14], 36.4%; in [15] it was 40.4%; in assay [16], 59.4%; in assay [17], 33.5%; in [18] it was 57.1%. Also, the growth in assay [19] is 87.4%; in [20], 76.5%.

For the compound `Nc1c(C(=O)Nc2cccc(F)c2)sc2nc3c(cc12)C(=O)CCC3`, the growth in assay [1] is 41.6%; in assay [2], 64.6%; in assay [3] it was 58.8%; in [4], 69.3%; in assay [5], 11.5%; in [6], 5.31% (active). Besides, the growth is 27.6% in [7]; 51.6% in assay [8]; -3.2% (active) in assay [9]; -12.7% (active) in assay [10]; 20.1% in [11]; 32.4% in assay [12]. Also, the growth in [13] is 40.8%; in assay [14], -14.3% (active); in [15], 73.5%; in assay [16], 7.23% (active); in [17], -17.4% (active); in assay [18] it was 57.3%. In addition, the growth in [19] is 15.3%; in assay [20], 25.8%.

As for `COc1ccc2c(c1)O/C(=C\c1ccc([N+](=O)[O-])s1)C2=O`, the growth is 5.99% (active) in assay [1]; 69.9% in [2]; 29.7% in [3]; 45.6% in [4]; 2.82% (active) in assay [5]; -72.5% (active) in assay [6]. Also, the growth in [7] is 33.9%; in assay [8] it was 69%; in assay [9] it was -30% (active); in [10] it was -6.02% (active); in [11], -1.48% (active); in [12] it was 80%. The growth in assay [13] is 37.4%; in [14] it was -17.3% (active); in assay [15], -9.02% (active); in [16] it was 69%; in assay [17], 34.5%; in assay [18] it was 64.4%. Moreover, the growth in assay [19] was 30.3%; in assay [20], 0.318% (active).

Turning to `CCOC(=O)N1C=CC2C=CC1C1C=CC=CC2N1C(=O)OCC` (stereo not given), the growth in [1] was 108%; in assay [2], 91%; in assay [3], 106%; in assay [4], 106%; in assay [5] it was 103%; in assay [6], 89.3%. Moreover, the growth in assay [7] is 94.8%; in assay [8] it was 105%; in assay [9], 117%; in assay [10] it was 112%; in assay [11], 47.8%; in assay [12] it was 94.8%. In addition, the growth was 87% in [13]; 86.8% in assay [14]; 101% in assay [15]; 116% in [16]; 81.2% in assay [17]; 87.7% in assay [18]. The growth was 89.5% in assay [19] and 86.2% in assay [20].

Take `COc1ccc(/C=C2/CN(C(=O)c3ccc(C)cc3)C/C(=C\c3ccc(OC)cc3)C2=O)cc1`: the growth in assay [1] is 87.6%; in [2] it was 82.1%; in assay [3], 90.2%; in assay [4] it was 89.7%; in assay [5], 105%; in [6], 69.1%. Further, the growth is 87.9% in [7]; 99.9% in assay [8]; 97.6% in assay [9]; 93.5% in [10]; 23.7% in assay [11]; 91.4% in assay [12]. Also, the growth is 87.1% in assay [13]; 92.3% in assay [14]; 87.4% in assay [15]; 85.2% in [16]; 102% in assay [17]; 98.1% in assay [18]. The growth in assay [19] is 69.4%; in assay [20], 91.3%.

In the case of `Cc1cc(=O)n2nnc3c4ccccc4ccc3n12`, the growth in assay [1] is 94%; in assay [2], 59.8%; in assay [3], 96.3%; in [4], 70%; in assay [5] it was 83.9%; in assay [6], 87.9%. Also, the growth in [7] is 60.2%; in assay [8], 89.8%; in assay [9], 8.79% (active); in [10], 98.8%; in assay [11], 24.7%; in assay [12], 81.2%. Moreover, the growth in assay [13] is 71.4%; in [14], 98%; in assay [15], 84%; in [16], 104%; in assay [17], 82.3%; in assay [18], 81.1%. Further, the growth in assay [19] was 92.4%; in assay [20] it was 51.4%.

These data come from PubChem BioAssay (NCI).
